# From PubChem BioAssay
# In the library only some 9% were active in any assay of this set; here they are far more common.
# ALDH1A1 inh = qHTS Assay for Inhibitors of Aldehyde Dehydrogenase 1 (ALDH1A1); 7.3% of 220,000 active; Aldehyde dehydrogenase 1A1 (Homo sapiens), P00352; Potency, µM (doses to about 75.3 µM), for the others: at the top dose activity, negative = inhibition, most hits filed as inhibitors; Purified ALDH1A1, NADH fluorescence, propionaldehyde substrate;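 also: potency is read from the fitted curve at half-maximal effect; plate controls were no enzyme wells and a reference inhibitor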
# Target sequence (P00352 whole entry, looked up): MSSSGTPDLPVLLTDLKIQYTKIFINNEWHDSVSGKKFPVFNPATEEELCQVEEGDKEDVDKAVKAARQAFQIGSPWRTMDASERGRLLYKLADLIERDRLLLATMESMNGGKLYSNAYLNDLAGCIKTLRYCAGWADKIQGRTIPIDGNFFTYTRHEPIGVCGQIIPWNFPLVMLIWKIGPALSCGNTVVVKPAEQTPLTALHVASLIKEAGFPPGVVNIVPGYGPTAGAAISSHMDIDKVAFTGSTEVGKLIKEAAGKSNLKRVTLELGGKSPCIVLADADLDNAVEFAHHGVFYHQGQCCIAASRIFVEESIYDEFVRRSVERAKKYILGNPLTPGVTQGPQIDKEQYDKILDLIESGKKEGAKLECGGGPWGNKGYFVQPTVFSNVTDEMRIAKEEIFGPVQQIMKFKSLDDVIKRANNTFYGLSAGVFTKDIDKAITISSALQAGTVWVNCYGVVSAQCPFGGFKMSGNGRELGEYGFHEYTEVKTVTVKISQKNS
# IMPase inh = qHTS Assay for Identifying the Cell-Membrane Permeable IMPase Inhibitors. inhibition (IP1 accumulation), % at 46.1 µM. 120,000 tested, under 10 active. Inositol monophosphatase 1 (Rattus norvegicus), P97697. CHO-M1 cells, IP1 accumulation, HTRF TR-FRET ratio; active = well fitted curve in the direction sought with a large enough effect in the signal ratio, not every such curve was filed as active; inconclusive = small, poorly fitted or top-dose-only effect, or a change in a side signal; inactive = no such curve, though single readings can be large or run the other way; the % refers to the signal ratio;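 also: cells stimulated with carbachol in lithium chloride buffer; plate controls were DMSO basal wells for no effect and reference inhibitor wells for full effect; higher means more IMPase inhibition seen as more IP1 and lower FRET ratio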
#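 Measured: the HTRF emission ratio (665/620 nm) plus the 620 nm donor channel, each fitted to the Hill equation to give AC50. Cells were CHO-M1 given compounds up to 46 uM and a 30 min carbachol stimulation at 37C.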
# HPGD block = qHTS Assay for Inhibitors of HPGD (15-Hydroxyprostaglandin Dehydrogenase); Potency, µM, for the others: at the highest dose activity change, negative = inhibition, actives largely listed as inhibitors; purified HPGD, NADH fluorescence kinetic, PGE2 substrate; 15-hydroxyprostaglandin dehydrogenase [NAD(+)] (Homo sapiens), P15428; AID 894, 2007; 4.3% of 150,000 active; also: potency is read from the fitted curve at half-maximal effect
#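 NADH formation kinetics: reaction with 30 uM PGE2 and 1 mM NAD+ (final), 20 nM enzyme, Tris-HCl pH 8 with Tween 20, after 15 min compound preincubation at room temperature. Fluorescence change, last versus first of five reads.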
# Numbers without * were called inactive; ? = inconclusive; / = no result given; [ ] = dose if it differs, or a comment. Unless noted, calls follow the shape of the dose curve; as a rule, active = well fitted inhibition curve with a large enough effect (not every such curve was filed as active); inconclusive = small, poorly fitted or top-dose-only effect, or another doubt; inactive = no such curve, though single readings can be large or run the other way. Unless noted, % is scaled to controls: 0 for no effect and ±100 for the full control effect.
SMILES,ALDH1A1 inh,IMPase inh,HPGD block
Cc1cc(NC(=S)Nc2cccc3ccccc23)n[nH]1,6.3µM*,/,/
CC1CCCC(C)N1C(=O)CSc1nnc(C2CCCCC2)o1 (stereo unspecified),6%,1,?
CC1CCCN(C(=O)CSc2nnc(-c3c[nH]c4ccccc34)o2)C1 (stereo unspecified),14µM*,7,16µM*
COc1cc(NC(=O)c2cc(C(C)C)on2)c(OC)cc1Cl,7.9µM*,-1,?
Cc1ccc(C2C3=C(CC(C)(C)CC3=O)Nc3n[nH]c(C)c32)cc1 (stereo unspecified),?,-6,?
COc1ccc(F)cc1S(=O)(=O)N1CCN(Cc2ccc3c(c2)OCO3)CC1,-13%,7,0%
Cc1ccc(NC2=C/C(=N\S(=O)(=O)c3cccs3)c3ccccc3C2=O)c(C)c1,-15%,28,-12%
COc1ccccc1CN1CC[C@@]2(CCCN(C(=O)c3ccncc3)C2)C1,6%,/,-2%
Cc1ccccc1CN(C)CC(=O)Nc1ccccc1-c1ccccc1,?,2,/
COc1ccc(OC)c(NC(=O)C(=S)NC2CCCCC2)c1,8.9µM*,/,/
CC(=O)N(C)c1ccc(NS(=O)(=O)Cc2ccccc2)cc1,-4%,8,-18%
Cc1ccc(Nc2nnc(SCC(=O)Nc3ccccc3[N+](=O)[O-])s2)cc1,0%,1,-12%
COc1cccc(C2CC(c3c(-c4ccccc4)c4cc(Cl)ccc4[nH]c3=O)=NN2S(C)(=O)=O)c1OC (stereo unspecified),5µM*,-1,-22%
FC(F)(F)c1ccccc1-c1ccc2ncnc(NCc3cccnc3)c2c1,32%,/,/
CCCc1cc(=O)oc2cc(C)cc(OC(=O)c3ccco3)c12,2.2µM*,-9,3%
CCCCN(C)C(=O)c1nc2ccccn2c1CN1CCC[C@H]1C(=O)OC,6%,/,/
CCOC(=O)N1CCC(NC(=O)C2CCC(CNS(=O)(=O)c3ccc(OC)cc3)CC2)CC1 (stereo unspecified),-8%,7,-4%
O=C(Nc1ccc(Oc2cccc(C(F)(F)F)c2)nc1)c1ccco1,40µM*,/,/
CCCc1cc(C(=O)OC)c(NC(=O)CCCC(=O)O)s1,8%,/,/
CC(C)c1ccccc1NC(=O)CN1C(=O)c2cccc3cccc1c23,/,2,/
O=C1c2ccccc2C(=O)N1Cc1nc2ccccc2o1,4%,5,-9%
CCOc1ccc(NC(=O)Cc2ccccc2)cc1,2%,/,13µM*
O=C(NNC(=O)c1sc2ccccc2c1Cl)Nc1ccc(Cl)cc1,8.9µM*,-4,-8%
Cc1nc2c(N=Nc3ccccc3F)c(N)nn2c(N)c1C#N,0%,/,/
Cc1ccc(C)c(N2CCN(C(=O)c3csc4ccccc34)CC2)c1,?,-9,-11%
SMILES,ALDH1A1 inh,IMPase inh,HPGD block
CC1CC2(C)Oc3ccccc3CC2C(C)C1CNCCCN(C)C (stereo unspecified),-1%,/,/
CN1CCN(C(=O)c2ccccc2NC(=O)Cc2ccccc2)CC1,2%,?,0%
CC/C=C\C[C@H]1C(=O)CC[C@@H]1CC(=O)O,-4%,-1,2%
CCCCc1cc(O)c(CCCC)c(O)c1,2%,15,?
O=C1C=C(c2ccccc2)CC(c2cccs2)C1n1cnc([N+](=O)[O-])c1 (stereo unspecified),?,0,-16%
C/C(=N\NC(=S)Nc1ccc(F)cc1)C1CC1,15µM*,3,0%
Cc1ccc(C(=O)NCC(=O)NCC(=O)OCC(=O)c2ccc(Br)cc2)cc1,13%,/,-15%
COc1ccc(N2C(=O)C3CCCCC3C2=O)cc1NC(=O)c1ccccc1 (stereo unspecified),0.89µM*,/,/
Cc1sc2nc(SCC(=O)N3CCCC3)[nH]c(=O)c2c1C,?,20,18µM*
Cc1ccccc1Nc1ncnc(N)n1,13%,/,/
CC(C)(C)NC(=O)c1cc(C(C)(C)C)c(O)c(C(C)(C)C)c1,10%,/,-6%
COc1ccc(-c2nnnn2-c2ccccc2OC)cc1,7.9µM*,15,1%
CCOC(=O)CN1C(=O)CN(c2ccc(C)c(C)c2)C1=O,6%,2,-2%
Cc1cccc(NC(=S)NCCC(C)C)c1,-5%,/,28µM*
CCC(C)(C)n1nnnc1C(c1ccccc1)N1CCN(Cc2ccccc2)CC1 (stereo unspecified),1%,/,/
CCOc1ccc(/C=C2\SC(=S)N(CC(=O)N(CCO)C(C)(C)C)C2=O)cc1,-11%,/,/
O=C(O)[C@@H]1C[C@@H](C(=O)O)N1,12%,-7,-11%
COc1cccc(N2C(=O)C3CCCN3C2c2ccc(Cl)cc2)c1 (stereo unspecified),6%,3,-8%
Cc1ccccc1Cn1cnc2c(nnn2Cc2ccc(F)cc2)c1=O,1%,10,-10%
CCOc1cccc(C2Oc3nc(SC)nnc3-c3ccccc3N2C(C)=O)c1OC (stereo unspecified),/,3,/
COc1ccc(C(=S)N(C)C)cc1OC,?,-6,10µM*
Cc1ccc(S(=O)(=O)c2nc(-c3ccc(Cl)cc3)oc2N2CCCCCC2)cc1,/,1,/
O=C1[C@H]2CCC=C[C@H]2[C@H](c2ccccc2Br)N1Cc1ccccc1,?,/,-12%
CC(C)Cn1c(C(C)C)nc([N+](=O)[O-])c1Sc1ccc(Cl)cn1,22µM*,?,-22%
COc1ccc(C(NC(=O)N2CC(C)OC(C)C2)C(Cl)(Cl)Cl)cc1F (stereo unspecified),5%,4,7%
SMILES,ALDH1A1 inh,IMPase inh,HPGD block
NC(=O)Cn1c(=O)n(Cc2ccco2)c(=O)c2c3c(sc21)CCCCC3,11µM*,9,-18%
CSc1sc(C(=O)O)c(C)c1C(C)=O,2%,-7,-12%
CCNC(=S)Nc1ccc(Cl)c([N+](=O)[O-])c1,-1%,/,/
COCCNC(=S)Nc1ccc2[nH]c(=O)[nH]c2c1,25µM*,/,/
CCOC(=O)C1CCCN(S(=O)(=O)c2ccc(NC(C)=O)cc2)C1 (stereo unspecified),2.8µM*,/,/
C[C@@H](CS(=O)(=O)Cc1ccccc1)C(N)=O,0%[13.5 µM],/,-13%
Cc1ccc(NC(=O)CN2C(=O)N/C(=C/c3ccco3)C2=O)cc1,25µM*,2,-20%
COCc1cc(C)nc2sc(C(=O)N3CCN(c4ccccc4)CC3)c(N)c12,?,5,?
COc1cccc(C(=O)N/N=C2\SCC(=O)N2Cc2ccc3c(c2)OCO3)c1,1%,2[1.84 µM],-23%
CC(NC(=O)CCl)c1ccc(Cl)c(Cl)c1 (stereo unspecified),10µM*,0,1%
COc1ccc(CNC(=O)C2COc3ccccc3O2)c(OC)c1 (stereo unspecified),?,5,4.5µM*
